Among the test systems are DU-145 prostate; K-562 leukemia; MALME-3M melanoma; MDA-MB-231 breast; RXF 393 renal; SF-268 CNS; SF-295 CNS; SF-539 CNS; UACC-257 melanoma; M14 melanoma; HCT-15 colon; HT29 colon; SNB-75 CNS; SNB-19 CNS; U251 CNS; SK-MEL-5 melanoma; UACC-62 melanoma; LOX IMVI melanoma; SK-MEL-28 melanoma.
Assay in all cases: NCI-60 one-dose screen, 48 h (100 = growth as untreated, 0 = no growth, -100 = all killed)
Holding throughout (conditions): 10 µM unless noted

About 83,000 compounds went through this panel and 20% of them were active in at least one assay; those are over-represented in the sample as a whole.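 Plates (96-well) were seeded with cells, treated with compound at one concentration, and incubated for 48 hours before percent growth was determined.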 A number with no mark means an inactive call. The source made the active and inactive calls. Rule for the calls: active = growth percent below 10; inactive = the rest.

Take `Fc1ccc2[nH]cc(SSc3c[nH]c4ccc(F)cc34)c2c1`: the growth with DU-145 prostate was 90.4%; in the assay on K-562 leukemia it was 23.2%; in the assay on MALME-3M melanoma, 83.6%; with MDA-MB-231 breast, 42.7%; in the assay on RXF 393 renal, 14.4%; in the assay on SF-268 CNS, 17.7%. Further, the growth was -17.2% (active) in the assay on SF-295 CNS; 36.8% in the assay with SF-539 CNS; 78.7% in the assay on UACC-257 melanoma; 53.2% in the assay with M14 melanoma; 25.8% in the assay with HCT-15 colon; 39.2% with HT29 colon. Also, the growth was 64.1% in the assay with SNB-75 CNS; 41.1% in the assay with SNB-19 CNS; 13.8% with U251 CNS; 70% with SK-MEL-5 melanoma; 63.8% with UACC-62 melanoma; 25.5% with LOX IMVI melanoma. Further, in the assay with SK-MEL-28 melanoma, the growth is 75.6%.

On to `O=C(Nc1cccc2[nH]c(C(F)(F)F)nc12)c1ccc(-n2cnnn2)cc1`, for which the growth was 102% in the assay with DU-145 prostate; 21.5% in the assay with K-562 leukemia; 84.5% in the assay with MALME-3M melanoma; 93.1% in the assay on MDA-MB-231 breast; 96.1% with RXF 393 renal; 96% in the assay on SF-268 CNS. For the same compound, the growth in the assay with SF-295 CNS is 92.5%; in the assay on SF-539 CNS, 103%; in the assay with UACC-257 melanoma, 107%; with M14 melanoma, 107%; in the assay with HCT-15 colon it was 99.1%; with HT29 colon, 111%. The growth was 100% in the assay on SNB-75 CNS; 94% with SNB-19 CNS; 94.4% in the assay with U251 CNS; 87.2% in the assay with SK-MEL-5 melanoma; 34.3% in the assay with UACC-62 melanoma; 102% in the assay with LOX IMVI melanoma. In addition, in the assay with SK-MEL-28 melanoma, the growth was 120%.

Take `COc1ccc(C(=O)COc2ccc(/C=C3\COc4ccc(OC)cc4C3=O)cc2)cc1`: the growth was 107% with DU-145 prostate; 33.7% in the assay on K-562 leukemia; 90.2% in the assay with MALME-3M melanoma; 106% with MDA-MB-231 breast; 21.7% with RXF 393 renal; 112% in the assay with SF-268 CNS. Also, the growth is 144% with SF-295 CNS; 105% with SF-539 CNS; 29.2% in the assay on UACC-257 melanoma; 95% in the assay on M14 melanoma; 77.5% in the assay with HCT-15 colon; 93% in the assay with HT29 colon. Besides, the growth with SNB-75 CNS was 91.7%; with SNB-19 CNS, 101%; in the assay with U251 CNS, 84.3%; in the assay with SK-MEL-5 melanoma, 74.2%; in the assay with UACC-62 melanoma it was 85.1%; in the assay with LOX IMVI melanoma it was 80.7%. For the same compound, the growth with SK-MEL-28 melanoma was 94.5%.

With `O=C1/C(=C/N2N=C(c3ccc4ccccc4c3)CC2c2ccccc2O)SC(=S)N1c1cccnc1` (stereo not drawn), the growth in the assay with DU-145 prostate is 24.8%; in the assay with K-562 leukemia, 10.9%; with MALME-3M melanoma it was 79.5%; with MDA-MB-231 breast, 53%; in the assay on RXF 393 renal, -8.6% (active); in the assay with SF-268 CNS, 31.9%. The growth in the assay with SF-295 CNS was 10.5%; with SF-539 CNS it was -26.2% (active); in the assay with UACC-257 melanoma it was 69.1%; in the assay on M14 melanoma it was 7.17% (active); in the assay on HCT-15 colon, 12.4%; in the assay on HT29 colon it was 10.7%. Also, the growth in the assay on SNB-75 CNS is -4.45% (active); in the assay with SNB-19 CNS, 40.1%; in the assay on U251 CNS, 16.1%; in the assay on SK-MEL-5 melanoma, 64%; in the assay with UACC-62 melanoma, 66.2%; in the assay with LOX IMVI melanoma it was 27.5%. The growth with SK-MEL-28 melanoma is 78.6%.

Regarding `COc1ccc(-n2nc(C)c3c(Oc4ccc(NC(=O)Nc5c(Cl)cccc5Cl)cc4)ncnc32)cc1`, the growth with DU-145 prostate was 105%; in the assay with K-562 leukemia, 104%; with MALME-3M melanoma it was 99.4%; in the assay on MDA-MB-231 breast it was 101%; in the assay on RXF 393 renal, 107%; in the assay with SF-268 CNS it was 93.6%. Further, the growth with SF-295 CNS is 100%; with SF-539 CNS, 96.7%; with UACC-257 melanoma, 102%; in the assay with M14 melanoma it was 110%; with HCT-15 colon it was 105%; with HT29 colon, 107%. For the same compound, the growth was 93.6% in the assay with SNB-75 CNS; 98.5% in the assay on SNB-19 CNS; 96.9% with U251 CNS; 99.9% in the assay with SK-MEL-5 melanoma; 98.4% in the assay on UACC-62 melanoma; 100% in the assay on LOX IMVI melanoma. Also, in the assay on SK-MEL-28 melanoma, the growth is 106%.

For `CC(C)(C)N1CCC1CN` (stereo not drawn), the growth in the assay with DU-145 prostate is 118%; in the assay on K-562 leukemia, 135%; in the assay on MALME-3M melanoma, 147%; in the assay on MDA-MB-231 breast, 116%; in the assay with RXF 393 renal it was 155%; in the assay with SF-268 CNS, 100%. The growth in the assay on SF-295 CNS was 115%; in the assay on SF-539 CNS, 91.8%; in the assay with UACC-257 melanoma, -6.55% (active); in the assay on M14 melanoma it was 101%; in the assay with HCT-15 colon it was 126%; in the assay with HT29 colon, 111%. Moreover, the growth in the assay on SNB-75 CNS is 87.4%; in the assay with SNB-19 CNS, 101%; in the assay with U251 CNS, 117%; in the assay with SK-MEL-5 melanoma it was 136%; with UACC-62 melanoma, 112%; in the assay on LOX IMVI melanoma, 109%. Besides, the growth in the assay with SK-MEL-28 melanoma is 105%.

With `CN(CCCCCl)P(=O)(OCc1ccc([N+](=O)[O-])o1)C(F)(F)c1ccc(CC(=O)NC[C@@H](O)/C=C\[C@@H](O)[C@H](CO)Cc2ccccc2)cc1` (stereo partly drawn), the growth in the assay on DU-145 prostate was 105%; in the assay on K-562 leukemia, 50.2%; in the assay on MALME-3M melanoma, 92.1%; in the assay with MDA-MB-231 breast it was 89.3%; with RXF 393 renal, 100%; in the assay on SF-268 CNS it was 98.5%. For the same compound, the growth with SF-295 CNS is 98.3%; in the assay with SF-539 CNS, 102%; with UACC-257 melanoma, 92.2%; with M14 melanoma it was 95.3%; with HCT-15 colon it was 96.2%; with HT29 colon it was 77%. The growth is 95.4% with SNB-75 CNS; 102% with SNB-19 CNS; 93.7% with U251 CNS; 97.1% in the assay with SK-MEL-5 melanoma; 74.4% with UACC-62 melanoma; 60.4% in the assay on LOX IMVI melanoma. Further, the growth in the assay on SK-MEL-28 melanoma was 97.8%.
